The values below come from PubChem BioAssay (EPA / NIEHS).

Inconclusive results are not listed. Active and inactive are the calls of the source. How the source made its calls: active means hit-call score of the fitted dose curve at least 0.9, where 1 is the maximum; inconclusive means response in the unintended direction; inactive means score below 0.9.

This assay can be described thus: ATG_M_19_TRANS: Attagene TRANS-FACTORIAL HepG2 Assay for M19 Transcription Factor (Internal Marker) (AID 2282974). Conditions: HepG2 Attagene TRANS-FACTORIAL M19 internal marker reporter. On the procedure: ATG_TRANS is a cell-based, multiplexed-readout assay that uses HepG2, a human liver cell line, with measurements taken at 24 hours after chemical dosing in a 24-well plate.ATG_M_19_TRANS is one of 30 assay component(s) measured or calculated from the ATG_TRANS assay. It is designed to make measurements of mRNA induction, a form of inducible reporter, as detected with fluorescence intensity signals by Reverse transcription polymerase chain reaction (RT-PCR) and Capillary electrophoresis technology.Data from the assay component ATG_M_19_TRANS was analyzed into 1 assay endpoint. This assay endpoint, ATG_M_19_TRANS, was analyzed in the positive analysis fitting direction relative to DMSO as the negative control and baseline of activity. Using a type of inducible reporter, measures of mRNA for gain-of-signal activity can be used to understand the background control at the transcription factor-level as they relate to the gene . Furthermore, this assay endpoint can be referred to as a secondary readout, because this assay has produced multiple assay endpoints where this one serves a background control function. To generalize the intended target to other relatable targets, this assay endpoint is annotated to the background measurement intended target family, where the subfamily is internal marker.
Human liver HepG2 cells are transiently transfected with multiple reporter transcription units (MRTUs) in 6-well plates using FuGene 6 reagent (Roche; 3 ml FuGene/1 mg DNA). The MRTU constructs are regulated by a cis-regulating element (promoter). […] A major difference between the CIS and TRANS system is that in CIS activities of endogenous TFs are measured, whereas the TRANS assay evaluates changes in activities of exogenous, chimeric NR-Gal4 proteins. […] At the end of 24 hour incubation, total RNA was isolated using TriZol reagent (Invitrogen). The isolated RNA is then reverse-transcribed using oligo(dT) primer and Mo-MLV reverse transcriptase (Invitrogen) with DNAse I (Ambion) treatment for 30 min. The one-tenth of the produced cDNA was amplified by PCR using Taq DNA polymerase (Invitrogen) and two reporter sequence-specific primers. The PCR products were fluorescently labeled by primer extension with 6-arboxyfluorescein (6-FAM) 5'-labeled reporter sequence-specific primer (2 min at 95 C, 20 s at 68 C and 10 min at 72 C) and these products were digested with 5U of HpaI (New England Biolabs) for 2h at 37 C. The fragments were purified using Qiaquick PCR columns (Qiagen), analyzed on an ABI 3130xL genetic analyzer (Applied Biosystems) with peak positions identified by using a set of X-rhodamine (ROX)-labeled MapMarker1000 molecular weight standards (BioVentures). The raw capillary electrophoresis data was processed using Attagraph software (Attagene).
As to `COS(=O)(=O)O`, the compound was classed as inactive.
Turning to `CS(C)=O`, the result was inactive.
In the case of `CCCCCCCCc1ccc(S(=O)(=O)O)cc1` it was “inactive”.
In the case of `CCCCOCC`, the call was inactive.
Consider `C[N+](C)(C)CCCCCC[N+](C)(C)C`, for which the call was inactive.
For `COc1cc(CCC(C)=O)ccc1O`, the outcome was inactive.
In the case of `C1CCCCC1`, the compound was called inactive.
As for `Cc1ccc(S(=O)(=O)Oc2ccc(N=Nc3ccc(-c4ccc(N=Nc5c(O)ccc6cc(S(=O)(=O)O)cc(S(=O)(=O)O)c56)c(C)c4)cc3C)cc2)cc1`, the entry is “inactive”.
For `CCCC(=O)OC(C)(C)Cc1ccccc1`, the outcome was inactive.
In the case of `CC(=O)CC(=O)Nc1ccc(C)cc1C` it was “inactive”; in that of `COc1cc([C@@H]2c3cc4c(cc3[C@@H](O[C@@H]3O[C@@H]5CO[C@@H](C)O[C@H]5[C@H](O)[C@H]3O)[C@H]3COC(=O)[C@H]23)OCO4)cc(OC)c1O`, “inactive”; in that of `COc1cc(Cl)c(OC)cc1N`, “inactive”.
As for `Cc1cc(C)nc(NS(=O)(=O)c2ccc(N)cc2)n1`, the compound was called inactive.
In the case of `COC(=O)c1ccc(OC)cc1` it was “inactive”; in that of `CN(C)CCOc1ccc(/C(=C(/CCCl)c2ccccc2)c2ccccc2)cc1`, “inactive”; in that of `CCCCCCC(CO)CCCC` (stereo not given), “inactive”.
In the case of `CCCCCCCCCCCCCCCC(=O)OC/C=C(C)/C=C/C=C(C)/C=C/C1=C(C)CCCC1(C)C` it was “inactive”; in that of `C/C=C(\C)C(=O)OCCc1ccccc1`, “inactive”; in that of `CC(C)NCC(O)COc1ccc(CC(N)=O)cc1` (stereo not given), “inactive”.
As for `CC1=C(Br)C(=O)C(Br)=C/C1=C(/c1ccccc1S(=O)(=O)O)c1cc(Br)c(O)c(Br)c1C`, the entry is “inactive”; as for `CC(C)C(OC(=O)c1ccccc1)C(C)(C)COC(=O)c1ccccc1` (stereo not given), “inactive”.
In the case of `NCc1ccco1`, the result was inactive.
In the case of `COc1ccc(CCC(C)=O)cc1` it was “inactive”.
As for `C=C[Si]1(C)O[Si](C)(C=C)O[Si](C)(C=C)O[Si](C)(C=C)O1` (stereo not given), the entry is “inactive”; as for `Cc1cc(CCC(=O)OCCOCCOCCOC(=O)CCc2cc(C)c(O)c(C(C)(C)C)c2)cc(C(C)(C)C)c1O`, “inactive”.
Regarding `CC/C=C\CC/C=C/CO`, the result was inactive.
As for `CCCOCCO`, the entry is “inactive”; as for `C=COCCOCCOC=C`, “inactive”; as for `CN1CCOCC1`, “inactive”.
As for `c1ccc(CCc2ccccc2)cc1`, the entry is “inactive”; as for `CCC(=O)OCCOc1ccccc1`, “inactive”; as for `CCC1CCCCC1`, “inactive”.
As for `CC(=O)O[C@H]1C[C@@H]2CC[C@@]1(C)C2(C)C`, the entry is “inactive”.
On to `CC(=O)OCCCc1ccccc1`, for which the compound was called inactive.
With `Clc1ccc(C(c2ccccc2Cl)C(Cl)Cl)cc1` (stereo not given), the call was inactive.
As to `Nc1ccc(N)c2c1C(=O)c1ccccc1C2=O`, the compound was classed as inactive.
As for `OC[C@H]1O[C@@H]2O[C@H]3[C@H](O)[C@@H](O)[C@@H](O[C@H]4[C@H](O)[C@@H](O)[C@@H](O[C@H]5[C@H](O)[C@@H](O)[C@@H](O[C@H]6[C@H](O)[C@@H](O)[C@@H](O[C@H]7[C@H](O)[C@@H](O)[C@@H](O[C@H]8[C@H](O)[C@@H](O)[C@@H](O[C@H]9[C@H](O)[C@@H](O)[C@@H](O[C@H]1[C@H](O)[C@H]2O)O[C@@H]9CO)O[C@@H]8CO)O[C@@H]7CO)O[C@@H]6CO)O[C@@H]5CO)O[C@@H]4CO)O[C@@H]3CO`, the entry is “inactive”; as for `C=C(C)C(=O)OCC(CC)(COC(=O)C(=C)C)COC(=O)C(=C)C`, “inactive”.
Turning to `O=c1[nH]c(=O)c2cn[nH]c2[nH]1`, the call was inactive.
As for `CCCSc1ccc2nc(NC(=O)OC)[nH]c2c1`, the call was inactive.
